{"source": "PubChem BioAssay AID1030", "about": "(National Center for Advancing Translational Sciences (NCATS), 2008)", "note": "In all, about 220,000 compounds went through this assay and about 16,000 (7.3%) were called active. Roughly 25% stayed inconclusive and do not appear here. Many of the other results were omitted from the sample, so actives are more common in it than they were. Values without a mark were called inactive. Calls come from the whole dose curve; as a rule, active = well fitted inhibition curve with a large enough effect (not every such curve was filed as active); inconclusive = small, poorly fitted or top-dose-only effect, or another doubt; inactive = no such curve, though single readings can be large or run the other way. Peptide text beside a SMILES is read from it. * marks the point of attachment. OPac = O=C(CO*)c1ccccc1; Bz = O=C(c1ccccc1)*", "data": [{"molecular_target": "Aldehyde dehydrogenase 1A1 (Homo sapiens) (UniProt P00352)", "sequence (P00352 whole entry, looked up)": "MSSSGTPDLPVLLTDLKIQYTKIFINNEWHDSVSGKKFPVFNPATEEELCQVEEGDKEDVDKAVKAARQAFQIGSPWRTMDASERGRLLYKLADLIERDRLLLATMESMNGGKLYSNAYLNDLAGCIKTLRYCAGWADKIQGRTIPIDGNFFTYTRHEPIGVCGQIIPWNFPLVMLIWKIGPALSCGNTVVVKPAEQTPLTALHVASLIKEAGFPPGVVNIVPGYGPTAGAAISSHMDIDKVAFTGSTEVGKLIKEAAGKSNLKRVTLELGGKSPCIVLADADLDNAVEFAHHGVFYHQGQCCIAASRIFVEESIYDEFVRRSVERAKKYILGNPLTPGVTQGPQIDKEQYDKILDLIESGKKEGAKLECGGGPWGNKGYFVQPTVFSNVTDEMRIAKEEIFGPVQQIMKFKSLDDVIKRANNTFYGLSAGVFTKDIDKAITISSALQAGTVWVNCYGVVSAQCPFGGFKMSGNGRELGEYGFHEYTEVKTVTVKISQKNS", "experiment": "qHTS Assay for Inhibitors of Aldehyde Dehydrogenase 1 (ALDH1A1); note: potency is the fitted concentration of half-maximal effect;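 for activity, negative = inhibition: plate controls were no enzyme wells and a reference inhibitor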", "conditions": "Purified ALDH1A1, NADH fluorescence, propionaldehyde substrate; series mostly up to 75.3 µM; activity, negative = inhibition: at the top concentration", "units": {"activity, negative = inhibition": "%"}, "values": [{"compound": "C/C(=C\\C(=O)c1ccccc1)Nc1cccc(O)c1", "activity, negative = inhibition": -0.102}, {"compound": "COc1ccccc1Oc1ccc(S(=O)(=O)Nc2cccnc2)cc1", "activity, negative = inhibition": 37.8}, {"compound": "CN(C)c1ccc(C=C2C(=O)OC3(CCCC3)OC2=O)cc1", "Potency": "0.251 µM (active)"}, {"compound": "Cc1n[nH]c(=S)n1/N=C/c1ccc(Br)o1", "activity, negative = inhibition": 5.13}, {"compound": "O=C(Nc1cccc(Cl)c1)OCc1ccccn1", "activity, negative = inhibition": 5.51}, {"compound": "c1ccc(Nc2n[nH]nc2-c2ccccc2)cc1", "activity, negative = inhibition": 9.07}, {"compound": "CC1CCCN(CC(O)COc2ccc3c(c2)OCO3)C1", "note": "(stereo not given)", "activity, negative = inhibition": -0.13}, {"compound": "CCOC(=O)NNC(=O)c1ccc(Cl)cc1", "activity, negative = inhibition": -3.42}, {"compound": "Fc1ccccc1Cn1cnc(NC(=S)NCCc2ccccc2)n1", "activity, negative = inhibition": 0.197}, {"compound": "CCN1CCC2(CCN(Cc3cn[nH]c3-c3ccc(OC)c(F)c3)C2)C1", "note": "(stereo not given)", "activity, negative = inhibition": -5.12}, {"compound": "O=C(/C=C/NCc1ccc(F)cc1)c1ccccc1", "activity, negative = inhibition": 5.27}, {"compound": "O=C(CSc1nnc(-c2ccco2)n1-c1ccccc1)NCCc1ccccc1", "activity, negative = inhibition": 1.44}, {"compound": "Cc1cc(C(=O)N/N=C/c2ccccc2[N+](=O)[O-])c(C)o1", "activity, negative = inhibition": -5.15}, {"compound": "CN1CCN(/N=C/c2ccc(-c3ccc([N+](=O)[O-])cc3)o2)CC1", "activity, negative = inhibition": -8.28}, {"compound": "COC(=O)c1ccc(OCC(O)CN(CCO)CC(O)Cn2ccc3ccccc32)cc1", "note": "(stereo not given)", "activity, negative = inhibition": 3.59}, {"compound": "CC(C)(C)NC(=O)NC(=O)COC(=O)Cc1c(F)cccc1Cl", "activity, negative = inhibition": 0.773}, {"compound": "CCOC(=O)c1c(-c2ccccc2)csc1NC(=S)NC(=O)c1ccccc1", "activity, negative = inhibition": -3.67}, {"compound": "CNC(=S)N1CCN(c2ccccn2)CC1", "activity, negative = inhibition": 3.36}, {"compound": "CC1COc2ccccc2N1C(=O)c1cccnc1Cl", "note": "(stereo not given)", "activity, negative = inhibition": -3.66}, {"compound": "COc1cc(OC)nc(N/N=C(\\c2ccccc2)c2ccncc2)n1", "activity, negative = inhibition": -13.5}, {"compound": "COC(=O)CNC(=O)c1ccccc1F", "activity, negative = inhibition": 12.2}, {"compound": "CCOc1ccc(-c2ccc(SCC(=O)N3CCOCC3)nn2)cc1", "activity, negative = inhibition": 1.06}, {"compound": "CN(C)C(=O)c1nc2ccc(Cl)cn2c1CN1CCN(c2ncccn2)CC1", "activity, negative = inhibition": -5.43}, {"compound": "FC(F)(F)c1cccc(Cc2noc(CN3CCC(N4CCCCC4)CC3)n2)c1", "activity, negative = inhibition": 8.7}, {"compound": "O=C(NNS(=O)(=O)c1ccc(Cl)cc1)C1CCN(Cc2ccccc2)CC1", "Potency": "22.4 µM (active)"}, {"compound": "O=C(Nn1cnnc1)c1ccc([N+](=O)[O-])cc1", "activity, negative = inhibition": -5.53}, {"compound": "CN1C(=O)C(CC(=O)Nc2ccccc2)S/C1=N/c1nccs1", "note": "(stereo not given)", "activity, negative = inhibition": 1.45}, {"compound": "Fc1ccccc1Cc1ccc(Cl)nn1", "activity, negative = inhibition": -3.18}, {"compound": "O=C(CN1CCN(c2ccc(Cl)cc2)CC1)N1CCCC1", "activity, negative = inhibition": -0.83}, {"compound": "O=C(CNC(=O)c1ccccc1)NCC(=O)OCC(=O)c1ccccc1", "note": "(Bz-Gly-Gly-OPac)", "activity, negative = inhibition": 4.07}, {"compound": "Cc1[nH][nH]c(=O)c1N=Nc1ccccc1", "activity, negative = inhibition": 8.64}, {"compound": "O=C(/C=C\\NCC(=O)c1ccccc1)c1ccccc1", "Potency": "2.51 µM (active)"}, {"compound": "CCC1=C(C(=O)OC)C(c2cc(OC)ccc2OC)C(C#N)=C(N)O1", "note": "(stereo not given)", "Potency": "17.8 µM (active)"}, {"compound": "Cc1cccc(N2CCN(c3ccc(NC(=O)/C=C\\C(=O)O)cc3)CC2)c1", "Potency": "25.1 µM (active)"}, {"compound": "Cc1cc(C)cc(C(=O)N(CCc2ccccc2)C2=CC3CCC(C2)N3C)c1", "note": "(stereo not given)", "activity, negative = inhibition": 8.36}, {"compound": "CC1=C(C(=O)Nc2ccccc2)C(c2cccs2)C(C#N)=C(SCC#N)N1", "note": "(stereo not given)", "Potency": "22.4 µM (active)"}, {"compound": "COc1ccc(/C(=N\\O)c2nccc3cc(OC)c(OC)cc23)cc1OC", "activity, negative = inhibition": 14.1}, {"compound": "CCOc1cc(/C=C(/C#N)c2ccc(Cl)cc2)cc(Cl)c1OCC(=O)O", "activity, negative = inhibition": -0.694}, {"compound": "COc1ccc(-c2ccc(CCC(=O)O)n2NC(=O)c2ccc(C(C)(C)C)cc2)cc1", "Potency": "2.24 µM (active)"}, {"compound": "COc1cccc(CNC(=O)CCC2CCCN(C(=O)c3cc(C)[nH]n3)C2)c1", "note": "(stereo not given)", "activity, negative = inhibition": -5.25}, {"compound": "C=CCNC(=O)CSc1nc2sc(C)c(C)c2c(=O)[nH]1", "activity, negative = inhibition": -3.38}, {"compound": "COc1ccc(C(=O)NC(=O)CSc2nnc(-c3ccco3)n2-c2ccccc2)cc1", "Potency": "31.6 µM (active)"}, {"compound": "COc1ccc(Cl)cc1-n1c(C)cc(C(=O)OCC(=O)N2CC(=O)Nc3ccccc32)c1C", "activity, negative = inhibition": 0.822}, {"compound": "O=C(CCn1ccc([N+](=O)[O-])n1)Nc1nccs1", "activity, negative = inhibition": 1.26}, {"compound": "NS(=O)(=O)c1ccc(NC(=O)/C=C/c2ccccc2Cl)cc1", "activity, negative = inhibition": 5.79}, {"compound": "Cc1ccc(-n2c(N)c(C(=O)N3CCOCC3)sc2=S)c(C)c1", "Potency": "10 µM (active)"}, {"compound": "COC(=O)c1sccc1NC(=O)c1csc2c1CCCC2", "Potency": "22.4 µM (active)"}, {"compound": "CCc1cc2c(SCC(=O)Nc3ncc(Cl)c(C)c3Cl)ncnc2s1", "activity, negative = inhibition": 13.2}, {"compound": "Cc1c(Cl)cnc(NC(=O)COC(=O)c2ccc(S(=O)(=O)NCc3ccco3)cc2)c1Cl", "activity, negative = inhibition": -4.88}, {"compound": "COc1ccc(OC)c(N=Cc2c(O)[nH]c3ccccc23)c1", "activity, negative = inhibition": -3.97}, {"compound": "c1ccc2c(c1)OCCOCCOCCO2", "activity, negative = inhibition": 0.0347}, {"compound": "CN(CCC1CCOCC1)Cc1cn[nH]c1-c1ccc(-c2ccccc2)cc1", "Potency": "10 µM (active)"}, {"compound": "Cc1csc(NC(=O)CSc2ccc(-c3ccc(F)cc3)nn2)n1", "activity, negative = inhibition": 8.44}, {"compound": "CCOC(=O)c1cccc(NC(=O)CN(c2ccc(C)cc2)S(=O)(=O)c2c(C)noc2C)c1", "Potency": "7.94 µM (active)"}, {"compound": "CCO[C@@H]1OC(C(=O)N2CCOCC2)=C[C@H](C)[C@H]1CCCO", "Potency": "inactive"}]}]}
